Data published in ChEMBL document CHEMBL1961873, “Compounds: GSK PKIS; Assays: Nanosyn kinase panel” (2012).

These compounds were tested against Fibroblast growth factor receptor 3 (Homo sapiens) (UniProt P22607). Settings: at 0.1 µM.
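Note: each value is a mean percent inhibition of FGFR3.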

Sequence of Fibroblast growth factor receptor 3 (Homo sapiens) (P22607 23-806 limits assumed): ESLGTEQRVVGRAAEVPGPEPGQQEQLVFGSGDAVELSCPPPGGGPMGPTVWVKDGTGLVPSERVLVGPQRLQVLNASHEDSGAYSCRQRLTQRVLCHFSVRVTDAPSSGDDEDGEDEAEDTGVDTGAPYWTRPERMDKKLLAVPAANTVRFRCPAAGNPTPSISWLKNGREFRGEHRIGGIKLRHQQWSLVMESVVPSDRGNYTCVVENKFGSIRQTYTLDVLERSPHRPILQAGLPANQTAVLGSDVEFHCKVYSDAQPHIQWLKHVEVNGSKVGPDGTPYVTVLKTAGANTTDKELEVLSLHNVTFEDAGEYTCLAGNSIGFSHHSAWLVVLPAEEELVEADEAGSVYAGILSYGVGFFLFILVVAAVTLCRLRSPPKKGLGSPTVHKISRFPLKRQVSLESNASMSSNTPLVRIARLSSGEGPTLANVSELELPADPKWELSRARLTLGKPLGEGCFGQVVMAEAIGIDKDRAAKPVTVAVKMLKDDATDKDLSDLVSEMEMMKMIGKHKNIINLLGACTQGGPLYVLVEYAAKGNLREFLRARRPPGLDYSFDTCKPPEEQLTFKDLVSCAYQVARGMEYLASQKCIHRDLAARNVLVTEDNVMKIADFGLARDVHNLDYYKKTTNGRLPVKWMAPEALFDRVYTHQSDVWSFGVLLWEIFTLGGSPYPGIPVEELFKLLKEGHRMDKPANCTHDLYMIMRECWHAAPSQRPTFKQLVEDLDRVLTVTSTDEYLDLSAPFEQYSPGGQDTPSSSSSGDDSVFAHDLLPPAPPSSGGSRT

| Compound | inhibition |
| --- | --- |
| COc1cccc(-n2ncc3c(N/N=C/c4ccc(C(=O)NCCN(C)C)cc4)ncnc32)c1 | 6.47% |
| O=C(O[C@H]1CN[C@H](C#Cc2cc3ncnc(Nc4ccc5c(cnn5Cc5ccccc5)c4)c3s2)C1)N1CCOCC1 | 0.4% |
| COc1cc(N2CCN(C(C)C)CC2)ccc1Nc1nc(Nc2cccc(F)c2C(=O)O)c2cc[nH]c2n1 | 4.65% |
| COC(=O)Nc1nc2ccc(Oc3ccc(NC(=O)Nc4cc(C(F)(F)F)ccc4F)cc3)cc2s1 | 5.73% |
| CCS(=O)(=O)c1ccc(OC)c(Nc2ncc(-c3cccc(C(C)=O)c3)o2)c1 | 20% |
| CN(C)CCNC(=O)Nc1ccc(N(C)c2ccnc(Nc3ccc(CS(C)(=O)=O)cc3)n2)cc1 | 6.17% |
| CC1(C)CC(n2cnc(-c3ccc(F)cc3)c2-c2ccnc(N)n2)CC(C)(C)N1 | 1.59% |
| CCS(=O)(=O)c1ccc(OC)c(Nc2ncc(-c3cccc(F)c3)o2)c1 | 52.9% |
| Fc1cccc(COc2ccc(Nc3ncncc3C#Cc3ccccc3)cc2Cl)c1 | 4.99% |
| COc1ccccc1-c1cc(/C=C2\C(=O)Nc3ncc(Br)cc32)cc(Br)c1O | 8.55% |
| OCCCNc1nccc(-c2c(-c3ccc(F)cc3)nn3cc(C(F)(F)F)ccc23)n1 | 2.01% |
| NS(=O)(=O)c1ccc(N/N=C2\C(=O)Nc3cccc(CCc4ccncc4)c32)cc1 | 6.3% |
| O=C1Nc2ccccc2/C1=C1\CCc2cc(O)ccc21 | 10.3% |
| COc1cccc(Nc2nccc(-c3cnn4ncccc34)n2)c1 | 0.93% |
| CS(=O)(=O)Nc1ccc(-c2cc(-c3ccccc3)cc(C(N)=O)c2N)cc1 | -0.12% |
